Records with an inconclusive call do not appear. Activity calls are given as the source filed them. Calls come from the whole dose curve; as a rule, active = well fitted cell-killing curve with a large enough effect; inconclusive = small, poorly fitted or top-dose-only effect, or effect the other way; inactive = no such curve, though single readings can be large or run the other way.
Potency is the fitted concentration of half-maximal effect.

This experiment can be described thus: Quantitative High-Throughput drug screen in 47 multiple myeloma cell lines against the NCATS MIPE library collection: JJN3_DSMZ cell viability assay (AID 1918966; note: nearly all actives have a fitted effect of over 50% in size). Conditions: JJN3 myeloma cells viability, CellTiter-Glo ATP, 48 h; series mostly up to 45.8 µM; viability, % of DMSO: at the top concentration. The source says:
PI: Beverly A. Mock Ph.D.
Laboratory of Cancer Biology and Genetics,
Center for Cancer Research, National Cancer Institute,
National Institute of Health, Bethesda, Maryland
Drug resistance and disease progression are common in multiple myeloma (MM) patients, underscoring the need for new therapeutic combinations. […] We hypothesized that effective combinations would reduce MYC expression and enhance p16 activity. […] These preclinical data identify potentially useful drug combinations for evaluation in drug-resistant MM and reveal potential mechanisms of combined drug sensitivity.
Described herein is the primary MIPE qHTS used to cherrypick compounds. Validated compounds were then further tested for potential synergistic activiy.
[1] Peat TJ, Gaikwad SM, Dubois W, Gyabaah-Kessie N, Zhang S, Gorjifard S, Phyo Z, Andres M, Hughitt VK, Simpson RM, Miller MA, Girvin AT, Taylor A, Williams D, D'Antonio N, Zhang Y, Rajagopalan A, Flietner E, Wilson K, Zhang X, Shinn P, Klumpp-Thomas C, McKnight C, Itkin Z, Chen L, Kazandijian D, Zhang J, Michalowski AM, Simmons JK, Keats J, Thomas CJ, Mock BA. Drug combinations identified by high-throughput screening promote cell cycle transition and upregulate Smad pathways in myeloma. Cancer Lett. 2023 Aug 1;568:216284. doi: 10.1016/j.canlet.2023.216284. Epub 2023 Jun 24. PMID: 37356470; PMCID: PMC10408729.
SEQUENCE No. (e.g., 1, 2, 3, etc.); […] (e.g., Cells, Incubation, Reagent, etc.); VALUE and DESCRIPTION.
1; Cells; 5 uL; white, solid bottom 1536-well Greiner assay plate.
2; Compounds; 23 nL; Kalypsis pin tool (Wako USA) equipped with a 1536-well pin head to transfer to the assay plates.
3; Incubation; 48 hours; 37C incubation.
4; Reagent;5uL; CellTiter Glo (Promega).
5; Detector; 425V; Luminescence; Viewlux PerkinElmer.
NOTES (numbers refer to Sequence numbers above)
1. The cell-based screening methods employed in this study were like those previously published. Briefly, the corresponding myeloma cell lines were screened in 1,536-well plates with 500 cells, 5-uL per well for inhibition of cell viability (assessed by measuring ATP levels with CellTiterGlo).
2. NCATS MIPE 4.0 library of approved and investigational drugs were added using the Kalypsis pin tool. Wells treated with DMSO only for 100% viability and media only wells for 0% viability were used as controls.
3. The assay plates were covered and incubated for 48 hours in a 37C, 5% CO2 incubator with controlled humidity.
4. After 48 hours, CellTilter-GloTM luminescent substrate mix (Promega) reagent was added to the assay plate and plates we incubated for 5 min at room temperature.
5. Signal was measured as median relative luminescence units on a ViewLux (PerkinElmer) multiplate reader.
[1] Heske CM, Davis MI, Baumgart JT, Wilson K, Gormally MV, Chen L, Zhang X, Ceribelli M, Duveau DY, Guha R, Ferrer M, Arnaldez FI, Ji J, Tran HL, Zhang Y, Mendoza A, Helman LJ, Thomas CJ. Matrix Screen Identifies Synergistic Combination of PARP Inhibitors and Nicotinamide Phosphoribosyltransferase (NAMPT) Inhibitors in Ewing Sarcoma. Clin Cancer Res. 2017 Dec 1;23(23):7301-7311. doi: 10.1158/1078-0432.CCR-17-1121. Epub 2017 Sep 12. PMID: 28899971; PMCID: PMC6636827.
A general note: In ATP-based viability assays light output follows the ATP content of the culture.
Consider `Cc1ccc(S(=O)(=O)N[C@@H](Cc2ccccc2)C(=O)CCl)cc1`, for which the Potency was 18.7 µM (active). Consider `C1CCC(C(CC2CCCCN2)C2CCCCC2)CC1` (stereo not given), for which the Potency is 20.9 µM (active).

For `C[C@@H](CN1CC(=O)NC(=O)C1)N1CC(=O)NC(=O)C1`, the “viability, % of DMSO” value is 154% (inactive). On to `CCOCC(O)COc1ccc(NC(=O)CC[S+](C)C)cc1` (stereo not given), for which the “viability, % of DMSO” value is 107% (inactive).

Take `CC(C)Cn1cnc2c(N)nc3ccccc3c21`: the Potency was 18.7 µM (active). With `CCCc1nc(C)c2c(=O)[nH]c(-c3cc(S(=O)(=O)N4CCN(CC)CC4)ccc3OCC)nn12`, the Potency was 4.18 µM (active). In the case of `N=C(N)c1ccc(OCCCCCOc2ccc(C(=N)N)cc2)cc1`, the Potency was 16.6 µM (active). Take `CO[C@@]12[C@H](COC(N)=O)C3=C(C(=O)C(C)=C(N)C3=O)N1C[C@@H]1N[C@@H]12`: the Potency is 26.4 µM (active). The same measure, in the same setting: to `COC(=O)Nc1nc2ccc(Sc3ccccc3)cc2[nH]1` belongs 10.5 µM (active); to `Nc1nc(F)nc2c1ncn2[C@@H]1O[C@H](CO)[C@@H](O)[C@@H]1O`, 0.235 µM (active); to `Nc1nc(=S)c2[nH]cnc2[nH]1`, 4.69 µM (active). As for `CCOC(=O)c1ccc(OC(=O)CCCCCN=C(N)N)cc1`, the “viability, % of DMSO” value is 162% (inactive). Consider `CN1CCCC(n2nc(Cc3ccc(Cl)cc3)c3ccccc3c2=O)CC1` (stereo not given), for which the Potency is 2.96 µM (active). Take `CCCc1cc(C(N)=S)ccn1`: the “viability, % of DMSO” value is 153% (inactive). Take `CC(C)OC(=O)OCOP(=O)(CO[C@H](C)Cn1cnc2c(N)ncnc21)OCOC(=O)OC(C)C`: the Potency was 18.7 µM (active). In the case of `CNS(=O)(=O)CCc1ccc2[nH]cc(C3CCN(C)CC3)c2c1`, the Potency was 0.0418 µM (active).

As to `COC(=O)Nc1nc2ccc(C(=O)c3ccccc3)cc2[nH]1`, the Potency is 2.64 µM (active). Still for that read-out and setting: to `COc1cc(NCc2ccc3nc(N)nc(N)c3c2C)cc(OC)c1OC` belongs 3.72 µM (active); to `CN(C)c1ccc(C(=C2C=CC(=[N+](C)C)C=C2)c2ccc(N(C)C)cc2)cc1`, 0.0187 µM (active). For the compound `CCCCc1oc2ccc(NS(C)(=O)=O)cc2c1C(=O)c1ccc(OCCCN(CCCC)CCCC)cc1`, the Potency was 14.8 µM (active).

As for `COc1cc2c(Nc3ccc(Br)cc3F)ncnc2cc1OCC1CCN(C)CC1`, the Potency is 18.7 µM (active). On to `CCC(=O)O[C@]1(C(=O)SCF)[C@H](C)C[C@H]2[C@@H]3C[C@H](F)C4=CC(=O)C=C[C@]4(C)[C@@]3(F)[C@@H](O)C[C@@]21C`, for which the “viability, % of DMSO” value is 136% (inactive). Consider `CCOC(=O)[C@H](CCc1ccccc1)N[C@H]1CS[C@H](c2cccs2)CN(CC(=O)O)C1=O`, for which the Potency was 16.6 µM (active).

Turning to `COc1cc(NS(=O)(=O)c2ccc(N)cc2)nc(OC)n1`, the “viability, % of DMSO” value was 148% (inactive). As to `CN(C)CCc1c[nH]c2ccc(CS(=O)(=O)N3CCCC3)cc12`, the “viability, % of DMSO” value was 131% (inactive).

Turning to `CCCN[C@H]1CCc2nc(N)sc2C1`, the “viability, % of DMSO” value is 131% (inactive). The same measure, in the same setting: the value for `O=C(O)c1cn(C2CC2)c2cc(N3CCNCC3)c(F)cc2c1=O` was 155% (inactive); that for `CC(N)C12CC3CC(CC(C3)C1)C2` (stereo not given) was 126% (inactive). Consider `CC(C)(C)C(=O)OCOP(=O)(COCCn1cnc2c(N)ncnc21)OCOC(=O)C(C)(C)C`, for which the Potency is 0.526 µM (active). For `COc1ccc2cc3[n+](cc2c1OC)CCc1cc2c(cc1-3)OCO2`, the Potency is 11.8 µM (active). Take `CN1CCN(c2c(F)cc3c(=O)c(C(=O)O)cn4c3c2OCN4C)CC1`: the “viability, % of DMSO” value was 133% (inactive). For `COc1cc2nc(N3CCCN(C)CC3)nc(NC3CCN(Cc4ccccc4)CC3)c2cc1OC`, the Potency is 16.6 µM (active).

Consider `Nc1nc(N)nc(-c2cc(Cl)ccc2Cl)n1`, for which the “viability, % of DMSO” value was 126% (inactive).

As to `NC1(c2ccc(-c3nc4ccn5c(=O)[nH]nc5c4cc3-c3ccccc3)cc2)CCC1`, the Potency is 5.26 µM (active).

Turning to `CCCCCCNC(=O)n1cc(F)c(=O)[nH]c1=O`, the Potency was 23.5 µM (active). Take `Oc1c(Cl)cc(Cl)c2cccnc12`: the Potency is 8.33 µM (active).

As to `CC(C)(C#N)c1cc(Cn2cncn2)cc(C(C)(C)C#N)c1`, the Potency is 2.35 µM (active). Regarding `CNNCc1ccc(C(=O)NC(C)C)cc1`, the “viability, % of DMSO” value is 146% (inactive). Take `O=C(O)CSCC(=O)NC1CCSC1=O` (stereo not given): the “viability, % of DMSO” value was 162% (inactive). Turning to `COc1ccc(C(=O)CC(=O)c2ccc(C(C)(C)C)cc2)cc1`, the Potency was 0.935 µM (active).

The values are drawn from PubChem BioAssay (NCATS).
